Hit rate of the full screen: of about 3,200 compounds, about 300 (9.4%) showed activity. Only a selection was taken, and actives are over-represented in it overall.
Tested on: A673/TR/shEF
Test: cell viability (LOESS-normalised, relative to median of negative controls) (log2 ratio); higher = more viable cells (less compound effect), active = hit call of the paper (over 3 MAD below the median)
Settings: treatment time: 72 h
How it was run: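 Viability of A673/TR/shEF Ewing sarcoma cells was determined by CellTiter-Glo luminescence. The cells, at 1,500 per well in 384-well plates, were grown with or without doxycycline from 24 h before compound addition to switch on EWS-FLI1 shRNA knockdown, then exposed for three days to library compounds at two or more concentrations or to DMSO controls. Signals were LOESS-corrected plate by plate, normalised to the negative-control median and log2-transformed.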

[1] = 0.25 µM, library screen: screen1, EWS-FLI1 expression: high (no doxycycline)
[2] = 0.25 µM, library screen: screen1, EWS-FLI1 expression: low (doxycycline-induced shRNA knockdown)
[3] = 2.5 µM, library screen: screen1, EWS-FLI1 expression: high (no doxycycline)
[4] = 2.5 µM, library screen: screen1, EWS-FLI1 expression: low (doxycycline-induced shRNA knockdown)
[5] = 0.103 µM, library screen: screen3, EWS-FLI1 expression: high (no doxycycline)
[6] = 0.103 µM, library screen: screen3, EWS-FLI1 expression: low (doxycycline-induced shRNA knockdown)
[7] = 0.308 µM, library screen: screen3, EWS-FLI1 expression: high (no doxycycline)
[8] = 0.308 µM, library screen: screen3, EWS-FLI1 expression: low (doxycycline-induced shRNA knockdown)
[9] = 0.926 µM, library screen: screen3, EWS-FLI1 expression: high (no doxycycline)
[10] = 0.926 µM, library screen: screen3, EWS-FLI1 expression: low (doxycycline-induced shRNA knockdown)
[11] = 2.8 µM, library screen: screen3, EWS-FLI1 expression: high (no doxycycline)
[12] = 2.8 µM, library screen: screen3, EWS-FLI1 expression: low (doxycycline-induced shRNA knockdown)
[13] = 8.3 µM, library screen: screen3, EWS-FLI1 expression: high (no doxycycline)
[14] = 8.3 µM, library screen: screen3, EWS-FLI1 expression: low (doxycycline-induced shRNA knockdown)
[15] = 25 µM, library screen: screen3, EWS-FLI1 expression: high (no doxycycline)
[16] = 25 µM, library screen: screen3, EWS-FLI1 expression: low (doxycycline-induced shRNA knockdown)
[17] = 0.25 µM, library screen: screen2, EWS-FLI1 expression: high (no doxycycline)
[18] = 0.25 µM, library screen: screen2, EWS-FLI1 expression: low (doxycycline-induced shRNA knockdown)
[19] = 2.5 µM, library screen: screen2, EWS-FLI1 expression: high (no doxycycline)
[20] = 2.5 µM, library screen: screen2, EWS-FLI1 expression: low (doxycycline-induced shRNA knockdown)
[21] = 0.025 µM, library screen: screen1, EWS-FLI1 expression: high (no doxycycline)
[22] = 0.025 µM, library screen: screen1, EWS-FLI1 expression: low (doxycycline-induced shRNA knockdown)
[23] = 25 µM, library screen: screen1, EWS-FLI1 expression: high (no doxycycline)
[24] = 25 µM, library screen: screen1, EWS-FLI1 expression: low (doxycycline-induced shRNA knockdown)

Measured: cell viability (log2)

C=CCN1C(=O)C(=C2C(=O)N(C)c3ccccc32)SC1=S
inactive: [1] 0.145 | [2] 0.0841 | [3] 0.0806 | [4] 0.0634

CC1(C)C[C@H](O)[C@]23CC[C@@H](O)[C@@](C)(CC[C@@H]12)C3
inactive: [1] 0.155 | [2] 0.054 | [3] 0.181 | [4] 0.0139

C=CCNc1nc2ccccn2c(=O)c1/C=C1\SC(=S)N(CCc2ccccc2)C1=O
inactive: [1] 0.071 | [2] 0.0307 | [3] 0.121 | [4] 0.134

CCOC(=O)c1c[nH]c2c(Cl)c(Cl)ccc2c1=O
inactive: [1] 0.0772 | [2] 0.122 | [3] 0.11 | [4] 0.176

O=C(O)c1ccc(O)c2c1C(=O)c1cc(O)cc(O)c1C2=O
inactive: [1] 0.0473 | [2] -0.0191 | [3] 0.0745 | [4] 0.0247

COC(=O)Nc1ccc(-c2nc(N3CCOCC3)c3cnn(C4CCN(Cc5cccnc5)CC4)c3n2)cc1
active: [11] -0.33 | [12] -0.297 | [13] -0.973 | [14] -0.691 | [15] -1.84 | [16] -1.76
inactive: [5] -0.0181 | [6] 0.0282 | [7] -0.00456 | [8] -0.0439 | [9] -0.169 | [10] -0.0706

COC(=O)Nc1ccc(-c2nc(N3CCOCC3)c3cnn(C4CCN(C(=O)OC)CC4)c3n2)cc1
active: [11] -0.281 | [12] -0.237 | [13] -0.419 | [14] -0.244 | [15] -0.744 | [16] -0.369
inactive: [5] -0.0923 | [6] 0.0164 | [7] -0.0767 | [8] -0.0949 | [9] -0.134 | [10] -0.0918

COc1cc(CN2CCN(Cc3cccnc3)CC2)cc(OC)c1OC
inactive: [1] 0.0843 | [2] 0.0394 | [3] 0.126 | [4] 0.144

COc1cc(OC)c(OC)cc1CN1CCN(Cc2cccnc2)CC1
inactive: [1] 0.0812 | [2] 0.0446 | [3] 0.193 | [4] 0.00403

COc1cc(/C=C/C(=O)/C=C(O)/C=C/c2ccc(O)c(OC)c2)ccc1O
inactive: [1] 0.0822 | [2] 0.0311 | [3] 0.0603 | [4] -0.0173

COC(=O)c1c(C)c2c(c(C)c1OC(C)=O)OC(=O)c1c(C)c(Cl)c(OC(C)=O)c(Cl)c1O2
inactive: [1] 0.0638 | [2] 0.0229 | [3] 0.0457 | [4] -0.0376

C/C1=C2N=C(/C=C3N=C(/C(C)=C4\[N-]C(C(CC(N)=O)C4(C)CCC(=O)NCC(C)OP(=O)([O-])OC4C(CO)OC(n5cnc6cc(C)c(C)cc65)C4O)C4(C)N=C1C(CCC(N)=O)C4(C)CC(N)=O)C(CCC(N)=O)C\3(C)C)C(CCC(N)=O)C/2(C)CC(N)=O.[Co+3] (stereo unspecified)
inactive: [1] -0.0019 | [2] 0.0391 | [3] 0.0729 | [4] 0.0491

COc1cc(CN2CCN(Cc3cccc(Cl)c3)CC2)c([N+](=O)[O-])cc1OC
inactive: [1] 0.103 | [2] 0.0472 | [3] 0.18 | [4] 0.111

CCc1c(C)c(C#N)c2nc3ccccc3n2c1N1CCN(C)CC1
inactive: [1] 0.145 | [2] 0.157 | [3] 0.118 | [4] 0.0375

N#C/C(=C\c1ccc(O)c(O)c1)C(=O)c1ccc(O)c(O)c1
active: [17] -0.567 | [18] -0.546 | [19] -2.72 | [20] -2.83

N#C/C(=C\c1c[nH]c2ccccc12)C(=O)c1ccc(O)c(O)c1
inactive: [17] 0.155 | [18] 0.0215 | [19] 0.202 | [20] 0.127

COc1cc(/C=C(\C#N)C(=O)c2ccc(O)c(O)c2)cc(I)c1O
inactive: [17] 0.152 | [18] 0.068 | [19] 0.173 | [20] -0.0106

N#C/C(=C\c1ccc(O)c(O)c1)C(N)=O
0.319: [1]
inactive: [21] 0.246 | [22] 0.0278 | [2] 0.0878 | [4] 0.0598 | [24] 0.125
active: [3] -0.381 | [23] -0.224

N#C/C(=C\c1ccc(O)c(O)c1)C(=O)NCCCNC(=O)/C(C#N)=C/c1ccc(O)c(O)c1
inactive: [17] 0.153 | [18] 0.132 | [19] 0.199 | [20] 0.0575

c1coc(CN2CCN(Cc3ccc4ccccc4c3)CC2)c1
inactive: [1] 0.0477 | [2] 0.0071 | [3] 0.142 | [4] 0.0832

COc1ccc2c(c1)CCC1C2CCC2(C)C1C[C@@H](O)[C@@H]2O (stereo partly specified)
inactive: [1] 0.105 | [2] 0.0162 | [3] 0.204 | [4] -0.0118

OC[C@H]1O[C@@H](n2cnc3c(NCCc4ccccc4)ncnc32)C(O)[C@H]1O (stereo partly specified)
inactive: [17] 0.15 | [18] 0.163 | [19] 0.0914 | [20] 0.0608

O=C(O)CCC(=O)OCC(NC(=O)C(Cl)Cl)C(O)c1ccc([N+](=O)[O-])cc1 (stereo unspecified)
inactive: 0.025 µM, library screen: screen2, EWS-FLI1 expression: high (no doxycycline) 0.127 | 0.025 µM, library screen: screen2, EWS-FLI1 expression: low (doxycycline-induced shRNA knockdown) 0.0706 | [1] -0.0271 | [2] 0.0474 | [17] 0.193 | [18] -0.0115 | [3] 0.0762 | [4] 0.177 | [19] 0.153 | [20] 0.083 | 25 µM, library screen: screen2, EWS-FLI1 expression: high (no doxycycline) 0.0706 | 25 µM, library screen: screen2, EWS-FLI1 expression: low (doxycycline-induced shRNA knockdown) 0.0478

O=c1c(O)c(-c2cc(O)c(O)c(O)c2)oc2cc(O)ccc12
inactive: [1] 0.128 | [2] -0.0317 | [3] 0.0648 | [4] 0.111

COc1cc(CN2CCN(Cc3cccc(F)c3)CC2)cc2c1OCO2
inactive: [1] 0.0873 | [2] 0.0661 | [3] 0.0312 | [4] 0.0566

COc1ccc(-c2ccc3c(N4CCOC[C@@H]4C)nc(N4CCOC[C@@H]4C)nc3n2)cc1CO
active: [5] -0.268 | [6] -0.292 | [7] -0.621 | [8] -0.525 | [9] -1.05 | [10] -0.821 | [11] -1.66 | [12] -1.37 | [13] -1.89 | [14] -1.59 | [15] -1.94 | [16] -1.78

COc1ccc(-c2ccc3c(N4CCOCC4)nc(N4C[C@@H](C)O[C@@H](C)C4)nc3n2)cc1CO
inactive: [5] -0.102 | [6] -0.0255 | [7] -0.124 | [8] -0.0614 | [9] -0.171 | [10] -0.169
active: [11] -0.379 | [12] -0.377 | [13] -0.748 | [14] -0.617 | [15] -1.51 | [16] -1.39

COc1cc(/C=C2\SC(NC(C)=O)=NC2=O)cc(Br)c1OC
inactive: [1] 0.0313 | [2] 0.0267 | [3] 0.0885 | [4] 0.0962

O=C(O)Cc1cc(I)c(Oc2cc(I)c(O)c(I)c2)c(I)c1
inactive: [1] 0.0518 | [2] 0.0863 | [3] 0.0776 | [4] -0.0191

COC(=O)[C@H](O)[C@H]1C(C)(C)[C@H](O)[C@@H]2CC3=C4CC(=O)O[C@@H](c5ccco5)[C@]4(C)CC[C@@H]3[C@@]1(C)C2=O
inactive: [1] 0.0837 | [2] 0.0423 | [3] 0.0416 | [4] -0.137

COc1ccc(C2NC(=O)NC(C)=C2C(=O)Nc2ccccc2Cl)cc1OC (stereo unspecified)
inactive: [1] 0.0783 | [2] 0.013 | [3] 0.0736 | [4] -0.0647

CCCCCCCCCCCCCCC[C@H](O)[C@H](N)CO
inactive: [17] 0.153 | [18] 0.105 | [19] 0.146 | [20] 0.102

CCCCCCCCCCCCC/C=C/[C@@H](O)[C@@H](N)CO
inactive: [21] 0.0541 | [22] 0.028 | [1] 0.0998 | [2] 0.0415 | [17] 0.0615 | [18] 0.0389 | [3] 0.0515 | [4] 0.0695 | [19] 0.162 | [20] 0.0866
active: [23] -4.25 | [24] -4.31

CCCCCCCC/C=C/CCCCCCCC(=O)OC(CO)COC(=O)CCCCCCCCCCCCCCC (stereo unspecified)
inactive: [17] 0.242 | [18] 0.101 | [19] 0.231 | [20] 0.152

CCC(C)n1ncn(-c2ccc(N3CCN(c4ccc(OC[C@H]5CO[C@](Cn6cncn6)(c6ccc(Cl)cc6Cl)O5)cc4)CC3)cc2)c1=O (stereo partly specified)
inactive: [5] -0.00587 | [6] -0.0322 | [7] 0.0158 | [8] 0.0366 | [9] 0.0942 | [10] 0.0808 | [11] 0.0248 | [12] 0.0437 | [13] -0.13 | [14] 0.0912 | [15] 0.0658 | [16] 0.11

COC(=O)C(O)c1ccccc1 (stereo unspecified)
inactive: [1] 0.0881 | [2] 0.0567 | [3] 0.0992 | [4] 0.015

Nc1ccc2c3c(cccc13)C(=O)NC2=O
inactive: [18] 0.0582 | [19] 0.0677 | [20] 0.123
active: [17] -0.219

COc1cc(/C=C/C=O)cc(OC)c1OC
inactive: [1] 0.0589 | [2] 0.0132 | [3] 0.0586 | [4] 0.0289

OC1C=CC(Br)C(O)C1O (stereo unspecified)
inactive: [17] 0.12 | [18] 0.141 | [19] 0.0654 | [20] 0.0803

— the supplement of paper PMC6089552
